This is an account of results in PubChem BioAssay (NCI).

Each structure is given as a SMILES string. About 83,000 compounds went through this panel and 20% of them were active in at least one assay; those are over-represented in the sample as a whole.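 Compound tested at a single concentration for 48 hours in 96-well plates; a percent growth value below 10 was scored as active.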 Values without a mark were called inactive. The source made the active and inactive calls.

Common to all, as to assay: NCI-60 one-dose screen, 48 h (100 = growth as untreated, 0 = no growth, -100 = all killed)
Test [1] has as its system HT29 colon. To be noted: 10 µM unless noted.
The subject of test [2] is SNB-75 CNS. The settings on record: 10 µM.
The subject of test [3] is SNB-19 CNS. To be noted: 10 µM unless noted.
In test [4] the test system is U251 CNS. The settings on record: 10 µM unless noted.
The test system of test [5] is PC-3 prostate. To be noted: 10 µM unless noted.
Test [6] relates to SK-MEL-5 melanoma. To be noted: 10 µM unless noted.
The subject of test [7] is UACC-62 melanoma. The settings on record: 10 µM unless noted.
Test [8] concerns LOX IMVI melanoma. To be noted: 10 µM unless noted.
Test [9] relates to SK-MEL-28 melanoma. To be noted: 10 µM unless noted.
Test [10] concerns SN12C renal. The settings on record: 10 µM unless noted.
Test [11] relates to UO-31 renal. The settings on record: 10 µM unless noted.
Test [12] has as its system TK-10 renal. To be noted: 10 µM unless noted.
Test [13] has as its system ACHN renal. To be noted: 10 µM unless noted.
For test [14], the system named is CAKI-1 renal. The settings on record: 10 µM unless noted.
Test [15] has as its system A498 renal. The settings on record: 10 µM unless noted.
Test [16] relates to CCRF-CEM leukemia. The settings on record: 10 µM unless noted.
Test [17] has as its system SK-MEL-2 melanoma. To be noted: 10 µM unless noted.
In test [18] the test system is MOLT-4 leukemia. To be noted: 10 µM unless noted.
Test [19] deals with EKVX NSCLC. The settings on record: 10 µM unless noted.
In test [20] the test system is HCT-15 colon. To be noted: 10 µM unless noted.

For the compound `Cc1cccc(/C=N/Nc2cc(C)c3cccc(C)c3n2)n1`, the growth was 84.9% in [1]; 119% in test [2]; 92.7% in [3]; 78.6% in test [4]; 51.6% in test [5]; 66.2% in [6]. Moreover, the growth in [7] is 87.1%; in [8], 102%; in [9] it was 94.8%; in test [10], 94.6%; in [11], 76.5%; in [12] it was 111%. Besides, the growth in test [13] was 92.1%; in [14], 98.3%; in test [15] it was 97.7%; in [16], 74%.
Take `COc1ccc2[nH]c(C(=O)OCc3ccc4c(Cl)cc(Cl)c(O)c4n3)cc2c1`: the growth in test [1] is -80.3% (active); in [2], -32.4% (active); in test [3], 53.2%; in test [4], 7.6% (active); in test [5], -55.5% (active); in test [6], -30.5% (active). Also, the growth in [7] is -89.4% (active); in test [8], -93.1% (active); in test [17], -11.4% (active); in [10], -75.6% (active); in test [11] it was -100% (active); in test [12] it was -98.1% (active). Further, the growth in test [13] was -99.8% (active); in test [14] it was -99.5% (active); in test [15], 10.5%; in test [16], -9.99% (active); in test [18], -18.5% (active).
With `COc1ccc(/C=N\NC(=O)CN2CCN(c3cc4c(cc3F)c(=O)c(C(=O)N/N=C/c3ccc(OC)c(OC)c3)cn4C3CC3)CC2)cc1OC`, the growth is 6.97% (active) in test [1]; -0.836% (active) in test [3]; -16% (active) in [4]; 13.3% in test [5]; 41.9% in [6]; -52.1% (active) in test [7]. Besides, the growth in test [8] is -77.7% (active); in test [9], -34.1% (active); in test [17] it was -24.8% (active); in test [19], 55%; in [10], -8.5% (active); in [11] it was 85%. The growth is 65.1% in test [12]; 102% in test [13]; 88.2% in [14]; 89.1% in test [15]; 9.85% (active) in [16]; 5.8% (active) in [18].
Regarding `COc1ccc(-c2c(N)n[nH]c2-c2cc(OC)c3c(c2)OCCO3)cc1`, the growth in test [1] was 29.7%; in test [2], 57.4%; in test [3], 84.9%; in test [4], 77.6%; in test [5], 66.9%; in test [6], 69.8%. The growth is 71% in [7]; 69.8% in [8]; 80.7% in test [9]; 64.8% in [17]; 88.7% in test [10]; 92% in [11]. The growth in test [12] was 71.3%; in test [15] it was 71.4%; in test [16] it was 73.7%; in [18], 61.3%.
In the case of `CC1=NC2=CC=CC3=NC(C(Cl)(Cl)Cl)=NC(=N1)N23`, the growth in test [1] was 60%; in [2] it was 56.2%; in [3], 84.5%; in test [4], 74.3%; in [5], 86.3%; in test [6], 88.4%. Further, the growth in test [7] was 69.5%; in [8], 80.6%; in test [9] it was 86.1%; in [17] it was 86.6%; in test [19], 76.1%; in test [10], 86.7%. The growth in test [11] is 63%; in test [12], 112%; in test [13] it was 61%; in [14] it was 61.3%; in test [15] it was 81.9%; in [16], 70.1%. Also, the growth in test [18] is 4.18% (active).
As to `N#Cc1ccc(N2Cc3ccccc3OC3=C2C(=O)c2c(O)ccc(O)c2C3=O)cc1`, the growth in test [1] is -62.4% (active); in [2] it was 76%; in [3], 27.6%; in test [5], -25.6% (active); in test [6], 59.9%; in [7], -26.3% (active). The growth in [8] is -49.7% (active); in test [9], -32.2% (active); in [17], -24% (active); in [10], -32.9% (active); in test [11] it was -80.5% (active); in test [12], -84.4% (active). For the same compound, the growth in test [13] is -59.9% (active); in test [14] it was 2.96% (active); in test [15], 93.4%.
For `CCOC(=O)NNC(=S)Nc1ccccc1`, the growth in [1] is 105%; in test [2], 95.2%; in test [3], 97.9%; in test [4], 101%; in test [5], 100%; in test [6], 100%. Also, the growth was 95.5% in test [7]; 100% in [8]; 106% in test [9]; 116% in test [17]; 99% in test [10]; 89.4% in [11]. Also, the growth in [12] was 111%; in test [13] it was 105%; in [14] it was 92.3%; in [15] it was 95.1%; in [16], 106%; in [18] it was 106%.
In the case of `CC(O)CN1CCCCC1` (stereo unspecified), the growth in test [20] is 107%; in test [4], 99.6%; in [5], 102%; in test [6] it was 105%; in [7], 101%; in [8], 101%. Further, the growth in [9] is 109%; in test [17], 113%; in test [19], 105%; in test [10], 96.8%; in test [11] it was 86.3%; in [12] it was 110%. The growth is 108% in [13], 95.7% in test [14] and 94.5% in [15].
As for `CCOC(=O)C1C(=O)C=C(c2ccc(OC)cc2)CC1c1sc(N(C)Cc2ccccc2)nc1Cl` (stereo unspecified), the growth was 93.3% in test [20]; 84.8% in test [4]; 62.9% in test [5]; 81% in [6]; 46.1% in [7]; 92.1% in test [8]. Also, the growth in [9] was 93.7%; in test [17] it was 74.3%; in [19], 82.4%; in test [10] it was 79.8%; in test [11], 54.2%; in [12], 93.7%. Moreover, the growth in test [13] is 73.8%; in test [14], 76.7%; in [15] it was 93.6%; in [16], 86.5%; in test [18] it was 61.5%.
